Rows were chosen to be rich in hits. Some 2.4% of all compounds tested hit in one or more screens of this group.
Pol kappa inh-1 = inhibitors of human DNA polymerase kappa. purified Pol kappa, fluorescent DNA synthesis assay, 10 min. Potency, µM (doses to about 107 µM), for the others: at the top dose activity, negative = inhibition, usual class: inhibitors. hit rate 0.53% among 400,000. AID 588579; note: potency is the fitted concentration of half-maximal effect; % is set by controls: 0 for no effect and ±100 for the full control effect
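Kinetic fluorescence screen: compound preincubated 15 min RT with 10 nM enzyme; 50 nM substrate (final) initiates; reads at 0/10 min.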
POLI inh = blocks human DNA polymerase iota activity. Q9UNA4. Pol iota fluorescent replication assay, 10 min. Potency, µM (highest dose often 115 µM), for inactives: top-dose activity, negative = inhibition, actives largely listed as inhibitors. hit rate 1% among 390,000; note: potency is the fitted concentration of half-maximal effect
Target sequence (Q9UNA4 whole entry, looked up): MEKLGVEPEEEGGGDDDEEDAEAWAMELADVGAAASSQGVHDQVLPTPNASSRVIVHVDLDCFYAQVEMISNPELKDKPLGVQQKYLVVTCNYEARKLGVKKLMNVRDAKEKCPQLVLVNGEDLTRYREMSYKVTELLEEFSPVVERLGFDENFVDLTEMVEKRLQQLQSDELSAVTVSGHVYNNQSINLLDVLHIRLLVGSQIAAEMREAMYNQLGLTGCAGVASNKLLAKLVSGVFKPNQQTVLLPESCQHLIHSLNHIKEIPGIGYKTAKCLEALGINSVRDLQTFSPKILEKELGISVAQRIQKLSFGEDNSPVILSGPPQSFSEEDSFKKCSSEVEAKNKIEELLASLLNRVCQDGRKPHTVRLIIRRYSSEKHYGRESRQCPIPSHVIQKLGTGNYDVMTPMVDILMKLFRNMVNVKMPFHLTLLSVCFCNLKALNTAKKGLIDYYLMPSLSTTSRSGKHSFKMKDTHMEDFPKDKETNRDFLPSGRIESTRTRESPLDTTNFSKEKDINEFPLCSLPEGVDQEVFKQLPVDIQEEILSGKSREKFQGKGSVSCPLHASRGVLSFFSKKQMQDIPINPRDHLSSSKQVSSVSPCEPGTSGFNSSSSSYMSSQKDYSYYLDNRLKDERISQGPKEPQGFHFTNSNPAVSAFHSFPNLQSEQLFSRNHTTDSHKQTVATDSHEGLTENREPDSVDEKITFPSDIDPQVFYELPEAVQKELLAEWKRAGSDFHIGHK
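Pol iota at 10 nM preincubated 15 min with compounds at room temperature; reaction started with fluorescent substrate, 50 nM final. Fluorescence read kinetically at 0 and 10 min; buffer-only wells as negative control.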
GLS inhibitor = blocks human kidney-isoform glutaminase activity; O94925; GLS enzymatic activity, qHTS titration; Potency, µM (top dose mostly 45.5 µM), inactives show top-dose activity change, negative = inhibition, most hits filed as inhibitors; hit rate 0.21% among 410,000; AID 624170; note: potency is the fitted concentration of half-maximal effect; % is set by controls: 0 for no effect and ±100 for the full control effect
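hKGA in 45 mM KH2PO4 (pH 8.2), 0.02% Tween-20 with compound, then 1mM L-Glutamine (stock as added) plus glutamate oxidase/HRP/Amplex red coupling mix. Fluorescence read initially and after 30 min at RT; signal change reflects glutamate formation.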
POLB inh = DNA polymerase beta (human) inhibition | P06746 | Pol beta primer extension/strand displacement, fluorescence kinetic | Potency, µM (titrated, usually from 114 µM), without a hit: at the top dose activity change, negative = inhibition, actives largely listed as inhibitors | hit rate 1.3% among 340,000; note: potency is the fitted concentration of half-maximal effect; % is set by controls: 0 for no effect and ±100 for the full control effect
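Values derive from four-parameter Hill fits of normalized kinetic data: reads at 0 and 10 min following addition of 50 nM substrate to 10 nM Pol beta preincubated 15 min with compound.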
KAT2A inh = GCN5L2 (KAT2A) acetyltransferase inhibition | Q92830 | Potency, µM (top dose mostly 58.9 µM), for inactives: top-dose activity change, negative = inhibition, hits mostly inhibitors | hit rate 0.21% among 390,000 | AID 504327 | GCN5L2 HAT assay, ThioGlo1 CoA-SH fluorescence; note: potency is the fitted concentration of half-maximal effect; % is set by controls: 0 for no effect and ±100 for the full control effect
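qHTS, 1536-well. 20nM enzyme, pH 7.5 HEPES/EDTA/Tween-20 buffer; 15 min compound preinc., RT. Start: 75uM H3(1-25), 70uM AcCoA, 50uM ThioGlo1. Read Ex340/Em540 at t=0 (autofluorescence flag) and t=20 min.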
Pol eta inh-1 = inhibitors of human DNA polymerase eta. Potency, µM (titrated, usually from 114 µM), for inactives: at the highest dose activity change, negative = inhibition, actives largely listed as inhibitors. hit rate 1.2% among 390,000. AID 588591. Q9Y253. recombinant Pol eta, fluorescent DNA replication assay; note: potency is the fitted concentration of half-maximal effect; % is set by controls: 0 for no effect and ±100 for the full control effect
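Pol eta (10 nM) was preincubated with compounds for 15 min at room temperature, after which fluorescent replication substrate (50 nM final) was added to start the reaction. Fluorescence was read kinetically at 0 and 10 min.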
PGK validate = TbPGK inhibition, hit validation; TbPGK coupled GAPDH assay, Kinase-Glo luminescence; hit rate 79% among 500; Potency, µM (highest dose often 57.5 µM), inactives show top-dose activity change, negative = inhibition, most hits filed as inhibitors; shares compounds with Pol kappa inh-1; AID 686980; note: potency is the fitted concentration of half-maximal effect; % is set by controls: 0 for no effect and ±100 for the full control effect; nearly all actives have a fitted effect of over 65% in size
POLI cherry-pick = Confirm cherry-picked inhibitors of human polymerase iota; Potency, µM, usual class: inhibitors; hit rate 77% among 1,500; Pol iota primer extension, TAMRA/BHQ fluorescence; shares compounds with Pol kappa inh-1; note: potency is the fitted concentration of half-maximal effect
GALK inh confirm = galactokinase (human) inhibition, confirmation | shares compounds with Pol eta inh-1 | Potency, µM (top dose mostly 115 µM), inactives show at the highest dose activity, negative = inhibition, hits mostly inhibitors | purified GALK, Kinase-Glo ATP depletion luminescence | hit rate 70% among 150 | AID 2015
GALK redox cs = redox cycling activity in phenol red-HRP assay; shares compounds with Pol eta inh-1; Phenol red-HRP H2O2 redox cycling, absorbance 600 nm; hit rate 40% among 150; Potency, µM (top dose mostly 115 µM), for inactives: top-dose activity change, negative = H2O2 signal, most hits filed as inhibitors
HEK293 tox = reduces HEK-293 cell viability in GALK counter-screen; AID 2547; hit rate 10% among 170; Potency, µM (top dose mostly 46.1 µM), for the others: top-dose activity change, negative = cytotoxicity, usual class: inhibitors; HEK-293 viability, ATP luminescence (CellTiter-Glo), 24/48 h; shares compounds with Pol eta inh-1; note: potency is the fitted concentration of half-maximal effect; % is set by controls: 0 for no effect and ±100 for the full control effect
Pol kappa inh-2 = Pol kappa (human) inhibition, cherry-pick confirmation. hit rate 76% among 920. Potency, µM, hits mostly inhibitors. purified Pol-kappa, fluorescent strand-displacement substrate. AID 720501. shares compounds with Pol eta inh-1; note: potency is the fitted concentration of half-maximal effect
Pol eta inh-2 = confirmation of human DNA polymerase eta inhibitors; Pol eta primer extension, TAMRA/BHQ fluorescence, 10 min; hit rate 64% among 2,600; Potency, µM, hits mostly inhibitors; shares compounds with Pol eta inh-1; note: potency is the fitted concentration of half-maximal effect
* = called active by the depositor; ? = inconclusive; nt = not tested or not shown; [ ] = dose if it differs, or a comment. Calls come from the whole dose curve; as a rule, active = well fitted curve in the direction sought with a large enough effect; inconclusive = small, poorly fitted or top-dose-only effect, or another doubt; inactive = no such curve, though single readings can be large; an effect the other way counts as inactive or inconclusive.

SMILES	Pol kappa inh-1	POLI inh	GLS inhibitor	POLB inh	KAT2A inh	Pol eta inh-1	POLI cherry-pick	Pol eta inh-2	others
Cn1nc(-c2ccc(Cl)cc2)nc2c(=O)n(C)c(=O)nc1-2	-10.6%	-89.2%	nt	?	-4.9%	nt	1.19*	1.07*	GALK inh confirm=1.19µM*;GALK redox cs=1.06µM*;HEK293 tox=14.1µM*
CCc1ccccc1NC(=O)c1ccc(Cn2nc(N3CCN(c4ccccc4)CC3)ccc2=O)o1	?	79.4µM*	15.8%	15.8µM*	-15.3%	-4.4%	?	75.7*	Pol kappa inh-2=33.6*
O=C(CCc1ccco1)CCc1ccco1	?	25.1µM*	0.9%	nt	nt	?	?	75.7*	Pol kappa inh-2=33.6*
CCCSc1nnc(NC(=O)CSc2sc3c(O)cc(=O)[nH]c3c2C#N)s1	20µM*	8.91µM*	-2.4%	20µM*	?	3.16µM*	67*	30.1*	Pol kappa inh-2=10.6*
C=CCSc1nnc(-c2sc(-c3ccccc3)nc2C)n1C	-4.4%	1.4%	nt	2.6%	-20.3%	-14.3%	nt	nt
COc1cc(O)c(C(C)=O)c(CC(=O)O)c1	12.6µM*	12.6µM*	10µM*	15.8µM*	-11.4%	3.16µM*	16.8*	8.49*	PGK validate=8.19µM*
O=C1CCC[C@@H]2C[C@@]3(C[C@@H]4CCN1[C@H]24)Nc1cc([N+](=O)[O-])ccc1NC3=NCc1ccccc1	-12.7%	0.6%	nt	nt	nt	nt	nt	nt
O=C(NCc1ccccc1C(F)(F)F)c1cccc2c1C(=O)c1ccc(N3CCC(N4CCCCC4)CC3)cc1S2(=O)=O	nt	nt	5.8%	nt	nt	?	?	60.1*
Cc1[nH][nH]c(=O)c1C(c1ccc(-c2ccccc2C(=O)O)o1)c1c(C)[nH][nH]c1=O	?	10µM*	?	10µM*	-11.1%	11.2µM*	47.4*	26.9*	GALK inh confirm=-11.4%;GALK redox cs=6.68µM*;HEK293 tox=5.8%
CCOc1ccccc1NC(=O)Cn1c(=O)oc2cc(S(=O)(=O)NCc3ccccc3)ccc21	-6.6%[60.1 µM]	13.2%	11.6%	25.9%	2.6%	-13.6%	nt	nt
O=C(O)CN1C(=O)/C(=C\c2cn(-c3ccccc3)nc2-c2ccccc2)SC1=S	-22.1%	?	?	?	-12.2%	12.6%	nt	nt
COc1cccc(C2N=C(Nc3nc4ccccc4o3)NC3=C2C(=O)CC(C)(C)C3)c1 (stereo not given)	nt	nt	nt	nt	nt	nt	nt	nt	HEK293 tox=6.1%
COc1cccc(NC(=O)C(=O)NCCc2csc(-c3ccc(C)cc3)n2)c1	-1.8%[60.1 µM]	-5.3%	4.8%	5.7%	1.8%	-13.3%	nt	nt
COc1ccc(CNC(=O)COC(=O)c2cc(-c3ccc(Cl)s3)nc3ccccc23)cc1	2.6%	-2.8%	-1.5%	-0.4%	4.2%	-15.4%	nt	nt
